The values below come from PubChem BioAssay (NCI).

Among the test systems are DU-145 prostate; K-562 leukemia; MALME-3M melanoma; MDA-MB-231 breast; RXF 393 renal; SF-268 CNS; SF-295 CNS; SF-539 CNS; UACC-257 melanoma; M14 melanoma; HCT-15 colon; SNB-75 CNS; SNB-19 CNS; U251 CNS; PC-3 prostate; SK-MEL-5 melanoma; UACC-62 melanoma; LOX IMVI melanoma; SK-MEL-28 melanoma.
Common to all, as to test: NCI-60 one-dose screen, 48 h (100 = growth as untreated, 0 = no growth, -100 = all killed)
Conditions in all cases: 10 µM unless noted

The panel holds about 83,000 compounds, 20% with a hit somewhere; the sample as a whole holds those more often.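 96-well plates, one dose, 48 hours. Percent growth reported; active if below 10.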 Values without a mark were called inactive. Active and inactive are the calls of the source.

Consider `COC(=O)/C=C1/SC(=Nc2ccc([N+](=O)[O-])cc2)N(CCc2c[nH]c3ccc(O)cc23)C1=O`, for which the growth was 57.3% with DU-145 prostate; 52.5% with K-562 leukemia; 68.6% in the test on MALME-3M melanoma; 61.1% in the test on MDA-MB-231 breast; 27.3% with RXF 393 renal; 43.7% with SF-268 CNS. The growth in the test with SF-295 CNS was 59.5%; in the test on SF-539 CNS it was 66.2%; with UACC-257 melanoma, 55.8%; in the test on M14 melanoma, 46%; in the test with HCT-15 colon it was 46.9%; with SNB-75 CNS, 54.4%. Also, the growth in the test on SNB-19 CNS is 40.3%; in the test on U251 CNS, 36.3%; in the test with PC-3 prostate, 38.6%; with SK-MEL-5 melanoma, 50.5%; in the test with UACC-62 melanoma it was 30.1%; in the test with LOX IMVI melanoma, -21.9% (active). Further, in the test on SK-MEL-28 melanoma, the growth is 52.7%.

In the case of `CCN1C(=O)N(CC)C2C1NN=c1s/c(=C\c3ccc(C(F)(F)F)cc3)c(=O)n12` (stereo not drawn), the growth is 6.72% (active) with DU-145 prostate; 7.4% (active) in the test with K-562 leukemia; 49.5% in the test on MALME-3M melanoma; 9% (active) in the test with MDA-MB-231 breast; 24.1% in the test with RXF 393 renal; 53.5% in the test on SF-268 CNS. Besides, the growth with SF-295 CNS was 14.1%; in the test with SF-539 CNS it was -21.6% (active); in the test with UACC-257 melanoma, 48.9%; in the test with M14 melanoma, 6.9% (active); in the test with HCT-15 colon it was 9.86% (active); in the test with SNB-19 CNS, 24%. The growth in the test on U251 CNS is 6.65% (active); in the test with PC-3 prostate it was 22.6%; in the test with SK-MEL-5 melanoma, 6.27% (active); with UACC-62 melanoma, 30.9%; in the test on LOX IMVI melanoma, 17.4%; with SK-MEL-28 melanoma, 55.8%.

Regarding `O=C(NCc1cccc(CNC(=O)Nc2nc3ccccc3[nH]2)c1)Nc1nc2ccccc2[nH]1`, the growth with DU-145 prostate is -32.6% (active); in the test on K-562 leukemia it was 0.347% (active); with MALME-3M melanoma it was -74.2% (active); in the test on MDA-MB-231 breast, -66.6% (active); in the test on RXF 393 renal it was 43.1%; with SF-268 CNS, 0.441% (active). Moreover, the growth in the test on SF-295 CNS is 5.41% (active); with SF-539 CNS it was 27.5%; in the test with UACC-257 melanoma, -54.1% (active); with M14 melanoma, -77.4% (active); in the test with HCT-15 colon, 69.5%; in the test on SNB-75 CNS, -42.2% (active). Moreover, the growth with SNB-19 CNS was 9.35% (active); in the test on U251 CNS it was -77.9% (active); in the test on PC-3 prostate, -59.8% (active); in the test on SK-MEL-5 melanoma it was -46.5% (active); in the test on UACC-62 melanoma, -15.9% (active); in the test on LOX IMVI melanoma it was -20.4% (active). The growth in the test on SK-MEL-28 melanoma is -76.9% (active).

Turning to `CCOC(=O)c1ccccc1-c1c2ccc(=[N+](C)C)cc-2oc2cc(N(C)C)ccc12`, the growth was 25.3% in the test on DU-145 prostate; 10.2% in the test on K-562 leukemia; 28.2% in the test on MALME-3M melanoma; 11.7% with MDA-MB-231 breast; 18.4% with RXF 393 renal; 20.8% with SF-268 CNS. Besides, the growth was -26.9% (active) in the test with SF-295 CNS; -5.48% (active) with SF-539 CNS; 5.13% (active) with UACC-257 melanoma; 13.5% with M14 melanoma; 70.2% with HCT-15 colon; 7.68% (active) in the test with SNB-75 CNS. Further, the growth is 18.2% in the test on SNB-19 CNS; 14.6% with U251 CNS; 5.32% (active) in the test with PC-3 prostate; -68.1% (active) in the test on SK-MEL-5 melanoma; 9.47% (active) with UACC-62 melanoma; 94.6% in the test on LOX IMVI melanoma. Also, the growth with SK-MEL-28 melanoma was 32%.

`Cc1cc(Nc2ccc(C(=O)N3CCCC3)cc2)nc(NCCCNc2ccnc3cc(Cl)ccc23)n1`: the growth was 91.5% with DU-145 prostate; 33.9% in the test on K-562 leukemia; 54.8% in the test on MALME-3M melanoma; 48.3% in the test with MDA-MB-231 breast; 101% with RXF 393 renal; 67.8% in the test on SF-268 CNS. For the same compound, the growth in the test with SF-295 CNS is 103%; with SF-539 CNS it was 65%; in the test on UACC-257 melanoma, 105%; in the test on M14 melanoma, 82.5%; in the test with HCT-15 colon, 102%; in the test on SNB-19 CNS it was 84.1%. In addition, the growth was 53.5% in the test with U251 CNS; 93.3% in the test on PC-3 prostate; 92.3% with SK-MEL-5 melanoma; 86.8% in the test with UACC-62 melanoma; -67.1% (active) with LOX IMVI melanoma; 92.1% in the test with SK-MEL-28 melanoma.
